Shown are actives, neighbours in structure and some others; about 3.4% of the full set was active somewhere.
PLK1 PBD inh: inhibitors of human PLK1 polo-box domain binding; Plk1 PBD binding of FITC phosphopeptide, fluorescence polarization; P53350; Potency, µM, inactives show max response, negative = inhibition, actives largely listed as inhibitors; hit rate 2.8% among 360,000; further: series mostly up to about 57 µM; on the % scale 0 is the no-effect control and ±100 the full control effect; nearly all actives have a fitted effect of over 65% in size
Mito fusion yeast: mitochondrial division inhibition or fusion activation; S. cerevisiae fusion-defective mutant growth rescue, CellTiterGlo 48 h; Potency, µM (highest dose often 46.1 µM), without a hit: top-dose growth rescue (activation), usual class: activators; hit rate 0.23% among 320,000; AID 485298; further: % of control where 0% means no effect; nearly all actives have a fitted effect of over 45% in size
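Luminescent cell viability in 1536-well qHTS format served as the measure of rescued growth in ts fusion-mutant S. cerevisiae cultured on non-fermentable YPEG for 48 hours at 37C.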
PKM2 act: activators of human pyruvate kinase M2; P14618; purified PKM2, Kinase-Glo ATP luminescence, activation; response scale: 0% is enzyme alone, no compound; Potency, µM (doses to about 57.5 µM), for the others: at the top dose activation, usual class: activators; hit rate 0.34% among 260,000; AID 1631; further: on the % scale 0 is the no-effect control and ±100 the full control effect; nearly all actives have a fitted effect of over 55% in size
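Kinase-Glo luminescence reports ATP generated from ADP (0.1 mM) and PEP (0.5 mM) by purified hPK-M2 after 1 h at room temperature, pH 7.2 imidazole buffer; intermediate enzyme activity allows detecting inhibitors and activators.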
GCN5L2 inh: blocks human GCN5L2 histone acetyltransferase. hit rate 0.21% among 390,000. Potency, µM (top dose mostly 58.9 µM), without a hit: top-dose activity change, negative = inhibition, hits mostly inhibitors. GCN5L2 HAT assay, ThioGlo1 CoA-SH fluorescence; further: on the % scale 0 is the no-effect control and ±100 the full control effect
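ThioGlo1-coupled HAT assay: 20nM GCN5L2, 70uM acetyl-CoA, 75uM H3(1-25) peptide, pH 7.5. Fluorescence read at 340/540nm at start and after 20 min at room temperature.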
GLS inhibitor: blocks human kidney-isoform glutaminase activity | hit rate 0.21% among 410,000 | Potency, µM (top dose mostly 45.5 µM), for the others: at the highest dose activity change, negative = inhibition, actives largely listed as inhibitors | O94925 | GLS enzymatic activity, qHTS titration | AID 624170; further: on the % scale 0 is the no-effect control and ±100 the full control effect
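Read-out is an Amplex red fluorescence increase coupled through glutamate oxidase and HRP, measured before and after 30 min room-temperature incubation. hKGA is in 45 mM KH2PO4 (pH 8.2) with 0.02% Tween-20; glutamine added as 1mM solution.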
VDR inhibitor: inhibitors of human vitamin D receptor; P11473; VDR-SRC2-3 peptide fluorescence polarization, 2 h; Potency, µM, inactives show max response, negative = inhibition, actives largely listed as inhibitors; hit rate 0.93% among 400,000; further: on the % scale 0 is the no-effect control and ±100 the full control effect
Target sequence (P11473 whole entry, looked up): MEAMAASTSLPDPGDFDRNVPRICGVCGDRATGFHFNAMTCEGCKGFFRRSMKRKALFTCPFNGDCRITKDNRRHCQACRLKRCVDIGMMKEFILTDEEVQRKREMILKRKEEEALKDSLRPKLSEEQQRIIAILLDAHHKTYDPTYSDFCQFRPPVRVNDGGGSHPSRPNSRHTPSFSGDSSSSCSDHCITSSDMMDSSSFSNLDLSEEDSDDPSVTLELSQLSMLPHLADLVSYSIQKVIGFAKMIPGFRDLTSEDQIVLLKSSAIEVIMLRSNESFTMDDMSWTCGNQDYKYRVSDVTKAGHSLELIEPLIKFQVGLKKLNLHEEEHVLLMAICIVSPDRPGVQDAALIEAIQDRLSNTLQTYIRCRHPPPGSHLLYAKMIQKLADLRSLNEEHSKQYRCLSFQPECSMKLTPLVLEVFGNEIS
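Two reagent solutions held at 4 deg C in the dark were dispensed, compounds pinned at 23 nl, and the mixture incubated 2 h at room temperature. Read-out: fluorescence polarization of VDR–SRC2-3 peptide binding.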
* = called active by the depositor; ? = inconclusive; . = not tested or not shown; ! = not active in a repeat. The call rests on the fitted dose curve; in most records, active means well fitted curve in the direction sought with a large enough effect; inconclusive means small, poorly fitted or top-dose-only effect, or another doubt; inactive means no such curve, though single readings can be large; an effect the other way counts as inactive or inconclusive. Potency means the concentration at half of the fitted maximal effect.

SMILES	PLK1 PBD inh	Mito fusion yeast	PKM2 act	GCN5L2 inh	GLS inhibitor	VDR inhibitor
Cc1cc(C)n2nc(SCC(=O)N3CCc4ccccc43)nc2n1	3%	35µM*	10%	-10%	0%	-5%
CCNS(=O)(=O)c1ccc(NC(=O)c2ccc(Cn3cc([N+](=O)[O-])cn3)o2)cc1	1%	2%	18µM*	-14%	14%	-21%
Cc1ccc(-c2nc(NC(=O)CSc3ncn[nH]3)ns2)cc1	7.5µM*	-6%	-1%	-1%	-24%	14µM*
CC1CC=CC2C1C(=O)N(Cc1ccccc1)C2c1ccc2ccccc2c1C=Cc1ccccc1 (stereo not given)	.	.	.	.	.	-5%
Cc1ccc(NCC(=O)c2ccccc2)cc1Cl	-3%	-8%	0%	3%	2%	-6%
O=c1[nH]nc(N/N=C/c2ccc(Cl)cc2Cl)c(=O)[nH]1	24µM*	-1%	1%	-7%	-7%	?
N#CC1=C(S)N(c2ccccc2)C(c2ccco2)NC1=O (stereo not given)	8%	11%	-26%	-14%	-2%	-7%
Cn1c(=O)c([N+](=O)[O-])c(Cl)c2ccccc21	?	-24%	0%	0%	0%	18µM*
N#CCCn1c(=O)c(-c2ccc(F)cc2)nc2cnc(N3CCNCC3)nc21	.	.	.	-18%	.	-2%
Cc1cc(NC(=O)C(C)C)ncc1NC(=O)c1ccccn1	27µM*	4%	-16%	3%	9%	-17%
CN1CCc2c(sc(N)c2C(N)=O)C1	?	-4%	2%	2%	4%	-6%
CCC(=O)Nc1ccc(Cl)c(NC(=S)NC(=O)COc2ccccc2)c1	27µM*	-3%	-3%	0%	32%	3%
COCCNC(=O)C1CCCN(C(=O)c2csc3ccccc23)CC1 (stereo not given)	-3%	.	.	.	0%	.
O=C(CNC(=O)C1CCCCC1)OCCOc1ccccc1	.	.	.	.	.	-18%
COc1cc(C(=O)N/C(=C\c2cn(C)c3ccccc23)C(=O)NCCCN2CCOCC2)cc(OC)c1OC	17µM*	-1%	.	-12%	33%	?
O=C(CCl)Nc1c2c(nn1-c1ccccc1)CSC2	27µM*	22%	.	-5%	-5%	?
C=C1CCC(O)C/C1=C/C=C1\CCC[C@@]2(C)C(C(C)/C=C/C(C)C(C)C)CC[C@@H]12 (stereo not given in full)	.	.	.	-2%	.	-17%
C[C@H]1COc2cccc(N3CCC[C@H]3CO)c2S(=O)(=O)N1	5%	.	.	.	43%	.
CC1=CC(=C(C#N)c2nc3ccccc3s2)C=C(C)N1c1ccc(F)cc1	21µM*	9%	1%	-3%	-8%	1%
Cc1cc(C)cc(S(=O)(=O)c2cn(C)c3cc(N4CCN(C)CC4)c(F)cc3c2=O)c1	-4%	0%	.	-17%	-11%	-12%
N#Cc1c(N)sc(=S)c2c1CCCCC2	21µM*	7%	10%	?	32%	?
COc1ccc(NS(=O)(=O)c2c(C(=O)N3CCCCCC3)c(C)n(C)c2C)cc1OC	?	3%	0%	-5%	-2%	-17%
N#CCCSCc1ccc2oc(C(=O)O)cc2c1	-10%	5%	-4%	-7%	-15%	-7%
COc1cccc2cc(C(=O)C3=C(O)C(=O)N(c4cc(C)on4)C3c3cccs3)oc12 (stereo not given)	?	0%	4%	-12%	?	-12%
c1ccc(Cc2nnc3sc(-c4ccc5c(c4)OCO5)nn23)cc1	20µM*	.	.	.	-13%	-20%
SMILES	PLK1 PBD inh	Mito fusion yeast	PKM2 act	GCN5L2 inh	GLS inhibitor	VDR inhibitor
CCOc1ccc(NC(=O)CCS(=O)(=O)c2ccc(Br)s2)cc1	.	.	.	-2%	4%	10%
CC(=O)OCC1OC(n2ccc3ccccc32)C(OC(C)=O)C(OC(C)=O)C1OC(C)=O (stereo not given)	27µM*	-2%	1%	-15%	60%	-3%
C[C@@H]1CN([C@H](C)CO)C(=O)c2cc(C#CC3CCCCC3)cnc2O[C@H]1CN(C)Cc1cccnc1	-6%	.	.	.	-23%	.
CCc1ccc(C(=O)CSc2n[nH]c(C)n2)cc1	27µM*	8%	-3%	-24%	1%	?
Cc1cc(C)c2nc(NNC(=O)c3cc(=O)c4ccccc4o3)sc2c1	-26%	-1%	?	-9%	12%	40µM*
O=C(Nc1ccc2oc(-c3cccnc3)nc2c1)c1ccc(-c2ccccc2OC(F)(F)F)o1	.	.	.	-8%	1%	-19%
COc1ccc(NC(=O)CSc2n[nH]c(C(C)C)n2)c([N+](=O)[O-])c1	-15%	-4%	20%	3%	0%	9%
COC(=O)c1c(NC(=O)c2nc(SCc3ccc(C)cc3)ncc2Cl)sc2c1CCCC2	.	.	.	1%	0%	2%
CC[C@H](C)[C@H](NC(=O)[C@H](C)NC(=O)[C@H](CC(=O)O)NC(=O)[C@H](CO)NC(=O)[C@@H](N)Cc1cnc[nH]1)C(=O)N[C@@H](Cc1ccccc1)C(=O)N[C@H](C(=O)N[C@@H](CCC(N)=O)C(=O)N[C@@H](CCC(N)=O)C(=O)N[C@@H](Cc1ccc(O)cc1)C(=O)N[C@@H](CO)C(=O)N[C@@H](CCCCN)C(=O)N[C@@H](CC(C)C)C(=O)N[C@@H](CC(C)C)C(=O)N[C@@H](C)C(=O)N[C@@H](CCCCN)C(=O)N[C@@H](CC(C)C)C(=O)N[C@@H](C)C(=O)N[C@@H](CC(C)C)C(=O)N[C@@H](CCC(N)=O)C(=O)N[C@@H](CCCCN)C(=O)N[C@@H](Cc1ccc(O)cc1)C(=O)N[C@@H](CC(C)C)C(=O)N[C@@H](C)C(=O)N[C@@H](CO)C(=O)N[C@H](C(=O)N[C@@H](CC(C)C)C(=O)NCC(=O)N[C@@H](CO)C(=O)N[C@@H](CCCNC(=N)N)C(=O)N[C@H](C(=O)N[C@@H](CO)C(=O)N1CCC[C@H]1C(=O)N1CCC[C@H]1C(=O)N1CCC[C@H]1C(N)=O)[C@@H](C)O)[C@@H](C)CC)[C@@H](C)O	.	.	.	?	.	41%
CCCCCCCCCCCCCCCCC(C(=O)O)C(O)(CC(=O)O)C(=O)O (stereo not given)	.	.	.	1.1µM*	-5%	10µM*
CC(C)(C)OC(=O)N1CCC[C@H]1C(=O)NCc1ccc(Cl)cc1Cl	27µM*	-4%	3%	-16%	-17%	?
C(=N\Nc1nc(-c2ccccc2)cs1)/c1cccs1	30µM*	?	8%	-11%	3%	19%
CSc1nnc(Cn2c(=O)sc3ccccc32)n1-c1ccccc1C	19µM*	.	.	.	?	50µM*
Cc1c(OCC(=O)N[C@H](C(=O)O)c2ccccc2)ccc2c3c(c(=O)oc12)CCCC3	-6%	1%	-23%	-23%	15%	-18%
COc1cccc([C@@H]2Oc3ccc(OC)cc3C(=O)[C@H]2OC(=O)NCc2ccco2)c1	.	.	.	.	.	-7%
COc1ccc(N2C(S)=C(C#N)C(=O)NC2c2ccc(OC)c(OC)c2)cc1 (stereo not given)	-28%	4%	?	-5%	21%	40µM*
COc1ccc(CCC(=O)Nc2c(-c3ccc(N(C)C)cc3)[nH][nH]c2=O)cc1	21µM*	.	.	.	19%	.
NC(=S)N/N=C/c1ccc(-c2ccc([N+](=O)[O-])cc2)o1	24µM*	-3%	-4%	-4%	19%	?
C#CC[N+]1(CC#Cc2ccccc2)CCCC1	-9%	3%	-4%	-1%	-4%	-9%
COc1cc(OC)c(C(=O)NCCCn2ccnc2)cc1OC	2%	10%	4%	-10%	-11%	-11%
CC(C)(Oc1ccc(C2CCCc3ccccc32)cc1)C(=O)O (stereo not given)	.	.	.	-18%	14%	-1%
CNc1cnn(-c2ccccc2)c(=O)c1Cl	11µM*	0%	-1%	0%	-15%	-19%
